Source: PubChem BioAssay (NCATS)
Records with an inconclusive call do not appear. Where a call stands in place of a potency, no number is given. The source made the active and inactive calls. Unless noted, calls come from the whole dose curve; as a rule, active = well fitted curve in the direction sought with a large enough effect; inconclusive = small, poorly fitted or top-dose-only effect, or another doubt; inactive = no such curve, though single readings can be large; an effect the other way counts as inactive or inconclusive.

Columns and labels:
[1] = qHTS to identify inhibitors of the type 1 interferon - major histocompatibility complex class I in skeletal muscle: primary screen against the NCATS Pharmaceutical Collection (AID 1347407);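 note: luminescence of HiBiT knocked into endogenous HLA-B as interferon-induced MHC class I level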
Outline: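 Compounds […] were added to CRISPR-engineered HLA-B-HiBiT C25cl48 human myoblasts with 4.0 ng/ml IFN-beta. After 24 hrs at 37 C, cells were lysed and HiBiT luminescence measured.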

[2] = biological target: Protein phosphatase 1D (Homo sapiens) (UniProt O15297); assay: RapidFire Mass Spectrometry qHTS Assay for Modulators of WT P53-Induced Phosphatase 1 (WIP1) (AID 1347424); note: series mostly up to about 63 µM
Protein phosphatase 1D (Homo sapiens), sequence (O15297 whole entry, looked up): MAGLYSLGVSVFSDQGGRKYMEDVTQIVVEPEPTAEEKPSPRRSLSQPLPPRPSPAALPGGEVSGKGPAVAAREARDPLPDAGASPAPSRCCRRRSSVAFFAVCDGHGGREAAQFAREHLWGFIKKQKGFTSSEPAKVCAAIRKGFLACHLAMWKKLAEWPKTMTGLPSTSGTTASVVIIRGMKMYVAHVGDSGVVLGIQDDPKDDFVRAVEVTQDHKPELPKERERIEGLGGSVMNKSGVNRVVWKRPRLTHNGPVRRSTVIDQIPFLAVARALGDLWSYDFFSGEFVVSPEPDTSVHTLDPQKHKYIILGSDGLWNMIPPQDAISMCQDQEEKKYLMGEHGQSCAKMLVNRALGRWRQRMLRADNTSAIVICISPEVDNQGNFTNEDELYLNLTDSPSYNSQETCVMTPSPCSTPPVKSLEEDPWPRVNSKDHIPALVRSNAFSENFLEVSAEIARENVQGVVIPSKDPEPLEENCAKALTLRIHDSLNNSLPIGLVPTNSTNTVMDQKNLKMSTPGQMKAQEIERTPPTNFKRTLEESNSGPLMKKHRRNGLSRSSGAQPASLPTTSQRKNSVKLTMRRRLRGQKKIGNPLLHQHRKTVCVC
Outline: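 RapidFire MS readout of dephosphorylated VEPPL-S-QETFS product, with 1 uM isotope-labelled peptide standard. Reaction: 10 nM WIP1, 2 uM phosphopeptide substrate, 5 min, room temperature, after 1 h compound preincubation; stopped with 0.5% formic acid.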

[3] = biological target: Protein phosphatase 1D (Homo sapiens) (UniProt O15297); assay: Rhodamine-PBP qHTS Assay for Modulators of WT P53-Induced Phosphatase 1 (WIP1) (AID 1347425)
Outline: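 The read-out is the change in Rhodamine-PBP fluorescence (f1 - f0, ex 525/em 598 nm) as Pi is released, read each minute for 11 min. Final reaction: 5 nM WIP1, 10 uM phosphopeptide VEPPL-pS-QETFS, 10 uM Rh-PBP, 50 mM Tris-HCl pH 7.5, 30 mM MgCl2. Compound was preincubated with enzyme for 1 hour at room temperature.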

[4] = Primary qHTS for inhibitors of La Crosse Virus (LACV) - induced cell death in SH-SY5Y cells (AID 1508616);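 note: top concentration of the series differs between compounds; higher means more rescue of cells from virus-induced death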
Outline: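 SH-SY5Y, 6000 cells/well; cpd via pin tool in DMSO; LACV 0.01 MOI; 6 d 37C 5% CO2; ATPLite, 5 min RT; luminescence normalized to ±virus DMSO controls.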

[5] = Primary qHTS for small molecule stabilizers of the endoplasmic reticulum resident proteome: Secreted ER Calcium Modulated Protein (SERCaMP) assay (AID 1508630)
Outline: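 The SH-SY5Y reporter protocol was run at 3 concentrations up to 38.3 uM (primary) or 11 concentrations (follow-up): 16 h compound, 100 nM thapsigargin for 4 h, then extracellular luciferase luminescence.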

[6] = A High-Content qHTS Against Drug Library for the Identification of Small Molecules that Inhibit DYT1 Early Onset Primary Dystonia-Associated Cell Pathology (AID 1645839; calls by dose curve; note: series mostly up to about 46 µM)
Outline: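 Cells were seeded and left for 24 h, then dosed with compound alongside tetracycline induction of mutant EGFP-TorsinA. They were incubated for 48 h, fixed in 4% paraformaldehyde, permeabilized and imaged for mislocalization (%pathology) and cell count.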

[7] = biological target: Cytochrome P450 2D6 (Homo sapiens) (UniProt P10635); assay: Cytochrome P450 family 2 subfamily D member 6 (CYP2D6) small molecule antagonists: luciferase biochemical (cell-free) qHTS assay (AID 1645840; active = well fitted curve in the direction sought with a large enough effect in the repeat runs; an effect the other way counts as inactive or inconclusive; note: nearly all actives have a fitted effect of over 55% in size; note: potency is the fitted concentration of half-maximal effect)
Cytochrome P450 2D6 (Homo sapiens), sequence (P10635 whole entry, looked up): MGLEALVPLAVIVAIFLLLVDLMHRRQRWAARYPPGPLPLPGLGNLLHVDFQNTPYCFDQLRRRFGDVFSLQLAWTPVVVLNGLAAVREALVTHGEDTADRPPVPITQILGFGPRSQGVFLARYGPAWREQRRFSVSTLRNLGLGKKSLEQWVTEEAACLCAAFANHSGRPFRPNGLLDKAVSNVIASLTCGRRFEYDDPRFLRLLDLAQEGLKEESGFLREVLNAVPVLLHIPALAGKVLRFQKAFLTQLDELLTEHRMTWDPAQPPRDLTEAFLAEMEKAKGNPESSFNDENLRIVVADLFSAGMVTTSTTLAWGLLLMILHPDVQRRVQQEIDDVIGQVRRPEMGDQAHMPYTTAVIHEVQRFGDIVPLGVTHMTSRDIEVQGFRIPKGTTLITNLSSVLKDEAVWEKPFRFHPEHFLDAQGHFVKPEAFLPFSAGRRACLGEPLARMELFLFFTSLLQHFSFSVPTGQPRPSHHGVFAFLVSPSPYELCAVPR
Outline: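 P450-Glo CYP2D6 system: proluciferin substrate converted by enzyme to luciferin, read by luminescence proportional to activity. Enzyme-substrate mix with compound 10 min at room temperature, then NADPH regeneration 1 h before detection reagent.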

[8] = biological target: Calcium and integrin-binding protein 1 (Homo sapiens) (UniProt Q99828); assay: Primary qHTS for Identification of Calcium Integrin Binding Protein 1 (CIB1) Competitor (AID 1508620);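 note: GST tagged CIB1 binding a fluorescein labelled alphaIIb integrin peptide tracer; top concentration of the series differs between compounds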
Calcium and integrin-binding protein 1 (Homo sapiens), sequence (Q99828 whole entry, looked up): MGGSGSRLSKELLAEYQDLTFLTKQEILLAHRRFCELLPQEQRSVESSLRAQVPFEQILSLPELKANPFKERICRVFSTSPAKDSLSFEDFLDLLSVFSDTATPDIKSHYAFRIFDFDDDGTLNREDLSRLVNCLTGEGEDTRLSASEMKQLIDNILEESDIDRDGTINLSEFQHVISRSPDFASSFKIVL
Outline: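 Fluorescence polarization competition: GST-tagged CIB1 (1 uM final) preincubated with compound 15 min at room temperature, then FITC-labelled alphaIIb peptide (100 nM final) added. After 15 min at room temperature, polarization read at Ex 480/Em 540.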

SMILES | outcome [1] | outcome [2] | outcome [3] | outcome [4] | outcome [5] | Potency [6] | Potency [7] | outcome [8]
O=c1[nH]c(=O)c2ccccc2o1 | inactive | inactive | inactive | inactive | inactive | inactive | inactive | –
O=C1C(c2[nH]c3ccccc3c2O)=Nc2ccccc21 | inactive | inactive | inactive | inactive | – | inactive | inactive | –
C=CCN1C[C@H](C(=O)N(CCCN(C)C)C(=O)NCC)C[C@@H]2c3cccc4[nH]cc(c34)C[C@H]21 | inactive | inactive | inactive | – | inactive | inactive | 1.55 µM (active) | inactive
CCCCCCCCCCC(CO)CCCCCCCC (centres undefined) | inactive | inactive | inactive | inactive | – | inactive | inactive | –
NNc1nnc(NN)c2ccccc12 | inactive | inactive | inactive | – | – | inactive | 22.9 µM (active) | –
O=C(NCC(O)CO)c1c(I)c(C(=O)NCC(O)CO)c(I)c(N(CCO)C(=O)CO)c1I (centres undefined) | inactive | inactive | inactive | – | inactive | inactive | inactive | inactive
CC1CC(OC(=O)c2ccccc2O)CC(C)(C)C1 (centres undefined) | inactive | inactive | – | inactive | inactive | inactive | – | inactive
